High-throughput results deposited in PubChem by The Scripps Research Institute Molecular Screening Center.
Only some compounds are listed: those with a hit (about 3.4% of all), similar ones and a draw of the others.
TEAD-YAP inh: TEAD-YAP interaction inhibition; HEK-TIYL cells, TEAD-Gal4/YAP UAS-luciferase luminescence; inhibition, % at 9.12 µM; actives 1.4% (n = 640,000); AID 1259422; in the data active means inhibition above about 32%
GPR151 ag: activates the human receptor GPR151 | Q8TDV0 | PathHunter beta-arrestin GPR151 cells, luminescence | activation, % at 11.2 µM | actives 1% (n = 650,000) | AID 1508602; in the data active means activation above about 4.9%
FBW7 activator: human FBW7 E3 ligase activation, primary screen; Q969H0; AlphaScreen FBW7–phospho-cyclin E peptide binding, activator screen; normalized activity (activation), % at 26.1 µM; actives 0.13% (n = 650,000); AID 1259310; in the data active means normalized activity above about 1.9%;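 further: purified mutant Fbw7 with reduced substrate affinity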
MITF inh: human MITF inhibition, primary screen. O75030. AlphaScreen MITF homodimerization, bead proximity signal. inhibition, % at 2.6 µM. AID 1259374. actives 0.91% (n = 650,000); in the data active means inhibition above about 50%
Target sequence (O75030 whole entry, looked up): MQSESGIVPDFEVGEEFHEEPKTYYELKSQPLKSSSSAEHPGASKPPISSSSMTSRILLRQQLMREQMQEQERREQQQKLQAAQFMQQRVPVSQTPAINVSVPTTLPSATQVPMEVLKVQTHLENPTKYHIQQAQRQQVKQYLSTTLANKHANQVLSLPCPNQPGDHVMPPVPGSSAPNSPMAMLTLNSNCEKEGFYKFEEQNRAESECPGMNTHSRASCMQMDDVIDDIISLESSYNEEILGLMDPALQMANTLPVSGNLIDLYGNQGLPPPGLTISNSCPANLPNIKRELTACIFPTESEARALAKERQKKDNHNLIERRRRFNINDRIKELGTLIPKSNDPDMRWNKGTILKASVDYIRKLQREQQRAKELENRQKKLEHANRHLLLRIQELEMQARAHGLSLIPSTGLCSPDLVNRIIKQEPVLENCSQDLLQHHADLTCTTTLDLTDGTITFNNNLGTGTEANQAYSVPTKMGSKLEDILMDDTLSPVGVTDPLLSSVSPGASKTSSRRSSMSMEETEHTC
Each line names hits and unclear results; the compound was inactive in the other large screens.

Nc1cc[n+](CC(=O)c2ccc3c(c2)OCCO3)cc1	TEAD-YAP inh 49.3
O=C(CCc1ccc(S(=O)(=O)N2CCOCC2)cc1)N/N=C/c1ccc(O)c(O)c1O	MITF inh 54.1
Cc1cnc(NC(=O)c2ccccc2F)s1	TEAD-YAP inh 64
N/C(=N\OC(=O)/C=C/c1ccc(Br)cc1)c1ccccn1	TEAD-YAP inh 39
CCOc1cc(C#N)c(NC(=O)c2cccnc2)cc1OCC	TEAD-YAP inh 55
CCN1C=CC(=C2C(=O)c3ccccc3C2=O)C=C1	TEAD-YAP inh 95
O=C(NCCc1nnc2n1CCN(Cc1cnc(-c3ccccc3)s1)CC2)c1ccoc1	none
NS(=O)(=O)c1cc(C(=O)OCC(=O)c2ccccc2)ccc1Cl	none
Cc1cccc(NC(=O)Cn2c3ccccc3c(=O)c3ccccc32)c1	none
Oc1ccc(Br)cc1CN1CCN(Cc2c[nH]c3ccccc23)CC1	MITF inh 57.6
O=C(N/N=C/c1ccc(O)cc1O)c1cccs1	MITF inh 82.5
O=C(c1ccn(-c2ccnc(Nc3ccc(N4CCOCC4)cc3)c2)n1)N1CCC(O)CC1	TEAD-YAP inh 60
CCOc1cc(S(=O)(=O)NCc2ccncc2)ccc1F	TEAD-YAP inh 54
CC(C)(C)C(=O)COC(=O)c1cccc(S(=O)(=O)N2CCCC2)c1	none
C=C(C)CN1CCN(c2c(Cl)cccc2NC(=O)c2ccc(Br)o2)CC1	none
CCOC(=O)c1c(C)sc2c3c([nH]c12)CCCC3	TEAD-YAP inh 62
NC(=O)c1ccc(Nc2nccc(-c3cccc(Nc4ccccc4)c3)n2)cc1	TEAD-YAP inh 45.9
O=C(Nc1cccc(OC(=O)c2cccc(S(=O)(=O)N3CCOCC3)c2)c1)c1ccc(Br)cc1	TEAD-YAP inh 35
Cc1ccc(-c2c(Nc3ccccc3C)c(=O)c2=O)cc1	TEAD-YAP inh 49
CN1CCN(c2ccc(-c3nc(NCc4ccccc4)c4ncn(-c5ccsc5)c4n3)cc2)CC1	none
O=C1CC(c2ccc3c(c2)OCCCCO3)Oc2ccccc21 (stereo unspecified)	TEAD-YAP inh 58.9
COc1ccccc1CNC(=O)c1cc2c(=O)[nH]c3ccccc3c2n1C	FBW7 activator 4.8
COc1cncc(-c2cnn3ccc(Nc4ccc(N5CCOCC5)cc4)nc23)c1	TEAD-YAP inh 39
Nc1ccc(-c2nc3cc(Cc4ccc5oc(-c6ccc(N)cc6)nc5c4)ccc3o2)cc1	none
O=C(O)c1cccc(NC(=S)N/N=C/c2cc(Cl)ccc2O)c1	MITF inh 91
O=C1c2ccc(O)c(O)c2C(=O)c2c(O)ccc(O)c21	MITF inh 66
Cc1ccc(-c2c3c(nc4sc(C(N)=O)c(N)c24)CCCC3)o1	MITF inh 55
CC(C)(C)c1ccc(-c2nc(-c3nonc3N)no2)cc1	TEAD-YAP inh 51.5
Cc1ccccc1-c1cnnc(NCc2cc(-c3ccccc3)on2)n1	none
COc1ccccc1C(=O)NCc1nnc(SCC(=O)N2N=C(c3cccs3)CC2c2ccc(F)cc2)n1-c1ccccc1OC (stereo unspecified)	none
CS(=O)(=O)Nc1cccc(-c2ccnc(Nc3ccc(-n4cncn4)cc3)n2)c1	TEAD-YAP inh 91
CCOc1ccccc1OCCN1CC(C)OC(C)C1 (stereo unspecified)	none
O=C(Nc1ccc(O)cc1)c1scc2c1CCCC2	TEAD-YAP inh 68
COc1ccc(-n2ncc3c(Nc4ccc(Cl)c(Cl)c4)ncnc32)cc1	none
Cc1ccc(C)c(OCC(=O)N/N=C\c2cccn2C)c1	none
COc1cc(Br)cc(/C=N/NC(=O)c2ccc(F)cc2)c1O	none
COc1ccc(NC(=O)c2cc(-c3ccncc3)nc3ccccc23)cc1	TEAD-YAP inh 40.5
c1ccc(N2CCN(c3nc(Nc4ccc(N5CCOCC5)cc4)c4ncn(C5CCCCC5)c4n3)CC2)nc1	MITF inh 52
OCC1CCCN1c1nc(Nc2ccc3c(c2)OCO3)c2ncn(-c3ccsc3)c2n1 (stereo unspecified)	TEAD-YAP inh 34.3
CCOc1ccccc1N(C)C(=O)c1nn(-c2ccc(OC)cc2)c(=O)c2ccccc12	none
O=C(Nc1ccc(Cl)cc1)c1cc(S(=O)(=O)NCCC2=CCCCC2)ccc1F	none
CN(C)CC(C)(O)c1ccc2c(c1)CN(C(=O)Cc1ccccc1Cl)CCO2 (stereo unspecified)	none
O=C(Nc1ccc(F)cc1F)c1ccc(Cl)c([N+](=O)[O-])c1	TEAD-YAP inh 56.0
COc1ccc(C(=O)N/N=C/c2cc(Cl)cc(Br)c2O)cc1	TEAD-YAP inh 33
CC1=NOC(=O)/C1=C/c1ccccc1O	MITF inh 54.9
CCOCCCN1C(=O)C2C(C(=O)Nc3ccc(Cl)c(Cl)c3)C3C=CC2(O3)C1C(=O)NC1CCCCC1 (stereo unspecified)	none
CN(C)S(=O)(=O)c1ccc(C(=O)Nc2ccc(S(=O)(=O)N3CCCCC3c3cccnc3)cc2)cc1 (stereo unspecified)	none
CCNC(=O)NNc1nc(N2CCOCC2)nc(N2CCOCC2)n1	none
COc1cc(Nc2cc(Nc3cccc(N(C)C)c3)ncn2)cc(OC)c1OC	TEAD-YAP inh 40
COc1ccc(C2C(C(=O)OCc3ccccc3)=C(C)NC3=C2C(=O)CCC3)cc1OCc1ccccc1 (stereo unspecified)	none
O=C1NC(=O)N(c2cccc(F)c2)C(=O)/C1=C/c1ccc(I)o1	MITF inh 78.4
O=C(CNC(=O)c1ccc(Cl)cc1)Nc1ccc(F)cc1	none
CCCNc1ccnc(Nc2ccccc2)n1	none
COc1cccc(C(=O)/C=C\Nc2ccc(Br)cc2)c1	TEAD-YAP inh 53.7
N#Cc1cc2c(nc1SCC(=O)N1CCOCC1)CCCCC2	TEAD-YAP inh 83
CCOc1ccc(/C(O)=C2/C(=O)C(=O)N(c3ccccn3)C2c2ccc(Br)cc2)c(C)c1 (stereo unspecified)	none
CC(C)N(CCNc1nc(Nc2ccc(N3CCOCC3)cc2)nc2c1ncn2-c1ccccc1)C(C)C	none
CN(C)/C(CBr)=C1/N=C(c2ccccc2)OC1=O	none
O=C(CCN1N=C(c2ccccc2)CCC1=O)NCc1ccc(Cl)cc1	none
Oc1c(Br)cc(CN2CCOCC2)c2cccnc12	TEAD-YAP inh 75.0, MITF inh 101.5
COc1cccc(-c2cn3nc4c(nc3n2)CCCC4)c1	TEAD-YAP inh 66.4
CCn1c(=O)cc(SCC(=O)NCc2ccc(F)cc2)c2ccccc21	TEAD-YAP inh 45
Cn1nnnc1Sc1ccc([N+](=O)[O-])cc1C(=O)Nc1ccc(C(F)(F)F)cc1	TEAD-YAP inh 50
COc1ccc(C2C(C(=O)Nc3cccc(F)c3)=C(C)NC3=C2C(=O)CCC3)cc1 (stereo unspecified)	none
CCOCCOC(=O)C1=C(C)NC2=C(C(=O)CC(c3cccs3)C2)C1c1cccs1 (stereo unspecified)	none
N#C/C(=C\c1ccc(Cl)cc1)C(=O)Nc1ccc(S(N)(=O)=O)cc1	none
CC1CCN(c2nc(Cl)nc(N3CCCC3)n2)CC1	none
Cc1nc(C)n(-c2ccc(Nc3nccc(-c4ccccc4-c4ccccc4)n3)cc2)n1	none
COc1ccc(-c2csc3ncnc(Cl)c23)cc1OC	TEAD-YAP inh 34
O=c1c(-c2ccc(O)cc2)coc2cc(OC3OC(CO)C(O)C(O)C3O)cc(O)c12 (stereo unspecified)	none
CC(=O)c1ccc(NCN2C(=O)c3ccc([N+](=O)[O-])cc3C2=O)cc1	none
C/C(N)=C(/C#N)C(=O)COC(=O)CSc1nnc(-c2ccc(Cl)cc2)o1	none
Cc1ccc(N2C(=O)C(Cl)=C(Nc3ccccc3)C2=O)cc1Cl	none
CS(=O)(=O)N1CCC(C(=O)NN)CC1	none
CC(=O)Nc1ccc2nc(-c3ccc(OC(C)=O)cc3)sc2c1	TEAD-YAP inh 78
